# Tested on: PPARg:RXRa IVT, anti-PPARg (NR concentration 270 nM, RXRa partner concentration 90 nM)
# Assay: PBM binding z-score (relative to random genomic background probes); higher = stronger binding; sequences stand for … in GC…GCGATTGACAGCGTAGAATGAAGG
# Outline: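 Random background probes are the reference for binding z-scores. These scores derive from regression-normalized fluorescence on custom Agilent 4×180K protein-binding microarrays incubated 1 h with ligand-free nuclear receptor dimers. Binding was detected with antibodies against each partner (one per run).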
row,Sequence,PBM binding z-score
1,ATCTCTAGGTGAAGTTCAGTGAAAGATCGATAGA,4.09
2,CCGACTGGGGCAGAAAGTTTACCATACCATCCGG,0.907
3,ACAGACAGGTGATGAAGGTAACTAAGGCTATCAT,0.73
4,GCATGTAGATCAAGGTTAAGAAAGACTAAGCTAA,0.797
5,TCTTGTAGATCAACAGGAGGTCAAGAAAGATCGA,2.17
6,CTTGCTAGGTCAATGGTCAGCTAAAGCAGCTCGC,4.93
7,TCGAGTAGGTTCGTCGGGGCATTCAGCCAACATA,-0.0233
8,ATCTCTGGGTAACAAGTTCAGTGAAAGAGAGGAC,2.94
9,TAGCCCAGGTCAGATCGGGCCAGTATACGCTATA,1.18
10,TGTCAAAGTTCAATGGTAACGTAAGTATCCACAC,3.53
11,CGAACGAGGGCATGAGTTGATAGCAAATGCCGAT,2.03
12,CGTCCAAGGTCATAGGAGGTCAGGGAAGACAGAT,4.92
13,GCTGCTTGGTCAACTGATGGTCAGCTAAAGCTCG,0.0173
14,ATCTCTAGGAAACCAAGTTCAGTGAATGCCGAAC,0.0982
15,CCTGCTAGGTCATGGTCATCTAATCTACAGTATG,3.88
16,TAGCCTATGTCATTGGGCCAGTATAGTACGCATC,0.381
17,CGAACTAGGTCAGAACAGGACACTGAAGGATGAT,7.36
18,GCTCGGAGGACAAGGTCAGATCTTTGTCCGTAGA,0.755
19,AGAATGAGGTTATTACGATCAGGGAATTGCGGTC,2.51
20,TCATATACGTAAAAGGTGAAAGTCGGTGTGGTAA,1.71

row,Sequence,PBM binding z-score
1,CCTAGTGGGCCACGAAAGGTCATTGATTCAGTGA,5.59
2,TCTTGTAGTTCAATAGAGGTTAAGAAAGTGCGCT,0.937
3,ACAGACAGGTGATAAAGGTAACTCAGGCTATCAT,0.46
4,CCTACTGGGTCATCAGGTCATTGATATCAACGTT,7.36
5,TCATCTAGGTAAAAGGTGAAAGTCGGTGTGGTAA,5.73
6,CAGCCTAGGTCAGGCCCAGTATAGGAGGAACGTT,1.39
7,AATACAGGGTCATCGTAAGCCAGAGTACGCACAG,4.15
8,CCTACTGGGCCACGAACGGTCATTGATTCAGTGA,4.88
9,GCGACTTGGGCAAAGCAGGTTACCATAAGGTTGG,-0.245
10,TCTAGTAGGTTAGTCGGGGCATTCAGCCAACATA,4.13
11,AGAACGAGGGCACGCTCAGTTGATAGCAGAGTAG,4.09
12,CGTACTAGGTCATTGACAGGACAGTGAATAGTAA,7.54
13,ATCGAAAGGTCGAGGTGAGCATAGAGAAAGGGAA,2.74
14,TCATATAGGTAAAGGTGCAAGTCGAACGATATGA,3.68
15,TCTAGTTGGTCACGGAGGTCACTCACGACGGGTA,3.97
16,GCGACTGGGGCATAAGCAGGTTACCATAACTTAA,3.18
17,AATACAGGCTCATCGTAGGCCAGAGTACGCACAG,-0.0891
18,CGTACAAGGTCAGCAGGTCAGTGAAAGCGACGTG,4.79
19,ACAGACAGGTGAGTGAAGGGAACTCAGCTGGACG,0.352
20,CCTACTGGGCCAAAAAGGTCCTTGATGCCGATAA,2.44
